Each structure is given as a SMILES string. In all, about 3,200 compounds went through this assay and about 2,200 (69%) were called active.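 Rule for the calls: active = activation, as change over the incubation, above the mean of all tested compounds plus 3 SD (cut at about 13% in these data); inactive = the rest.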 The set was probably picked from earlier hits. A selection follows.

In the assay the target is Kallikrein-7 (Homo sapiens) (UniProt P49862). The experiment in a line: proKLK7 zymogen activators, confirmation, biochemical, fluorescence intensity, triplicate (AID 686949). The following applies: purified proKLK7, EDANS-DABCYL substrate fluorescence; at 7 µM; stronger effect = higher value.
Kallikrein-7 (Homo sapiens), sequence (P49862 whole entry, looked up): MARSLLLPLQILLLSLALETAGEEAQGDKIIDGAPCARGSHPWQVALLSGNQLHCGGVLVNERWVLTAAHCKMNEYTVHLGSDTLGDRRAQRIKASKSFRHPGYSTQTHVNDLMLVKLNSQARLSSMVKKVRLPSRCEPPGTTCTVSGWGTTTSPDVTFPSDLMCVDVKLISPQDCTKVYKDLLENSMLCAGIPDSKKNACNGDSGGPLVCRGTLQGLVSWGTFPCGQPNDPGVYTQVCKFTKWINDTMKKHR
Turning to `Cc1nc2ccc(N3CCN(C)CC3)cc2nc1C`, the activation is 16.1% (active).

For the compound `COc1cccc(-c2nc3ccc(N4CCN(C)CC4)cc3[nH]2)c1`, the activation was 64% (active).

For `CCOC(=O)c1c(N)n(CCN2CCOCC2)c2nc3ccccc3nc12`, the activation is 27.8% (active).

Regarding `CCOc1ccc(-c2cc(C)[n+](CCN(CC)CC)c(-c3ccc(OCC)cc3)c2)cc1`, the activation is 19.2% (active).

Source of the values: PubChem BioAssay AID686949 (The Scripps Research Institute Molecular Screening Center, 2013).
